Results published in PubChem BioAssay (NCATS).
“And” between values parts separate entries of the source, which are not always exact repeats. Equal values may be shown once. Results filed as inconclusive are left out. The source made the active and inactive calls. Unless noted, calls come from the whole dose curve; as a rule, active = well fitted curve in the direction sought with a large enough effect; inconclusive = small, poorly fitted or top-dose-only effect, or another doubt; inactive = no such curve, though single readings can be large; an effect the other way counts as inactive or inconclusive.

Assays:
[1] = biological target: Cytochrome P450 1A2 (Homo sapiens) (UniProt P05177); experiment: p450-cyp1a2 (AID 410; calls by dose curve; note: potency is the fitted concentration of half-maximal effect;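 for activity change, negative = inhibition: -100% = full effect of reference inhibitor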)
Chain of Cytochrome P450 1A2 (Homo sapiens) (P05177 whole entry, looked up): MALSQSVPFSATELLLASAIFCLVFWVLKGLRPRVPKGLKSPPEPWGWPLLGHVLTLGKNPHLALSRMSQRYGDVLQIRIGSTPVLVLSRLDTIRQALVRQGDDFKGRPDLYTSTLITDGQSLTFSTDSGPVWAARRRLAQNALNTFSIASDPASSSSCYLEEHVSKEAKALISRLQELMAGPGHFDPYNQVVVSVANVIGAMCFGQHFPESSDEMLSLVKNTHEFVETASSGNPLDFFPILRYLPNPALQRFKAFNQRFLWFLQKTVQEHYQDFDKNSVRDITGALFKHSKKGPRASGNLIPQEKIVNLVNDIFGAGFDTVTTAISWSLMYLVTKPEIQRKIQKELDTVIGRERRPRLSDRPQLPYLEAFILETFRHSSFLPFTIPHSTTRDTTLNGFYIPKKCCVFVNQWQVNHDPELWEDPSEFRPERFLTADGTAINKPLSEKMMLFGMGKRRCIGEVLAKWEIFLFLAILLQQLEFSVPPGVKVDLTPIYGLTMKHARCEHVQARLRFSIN
Method in brief: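 Inhibition was calculated relative to 57 uM furafylline (full inhibition). The reaction used human CYP1A2 at 20nM with Luciferin-ME at its Km, 100uM, driven by an NADPH-regenerating system for 60 min at room temperature.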

[2] = biological target: Glucocorticoid receptor (Homo sapiens) (UniProt P04150); experiment: GR-GFP Redistribution (AID 450;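 active = compounds whose dose series gives a full or clear partial fitted curve of increased nuclear translocation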; note: potency is the fitted concentration of half-maximal effect); conditions: U2OS GR-GFP nuclear translocation, laser cytometry, 2 h
Chain of Glucocorticoid receptor (Homo sapiens) (P04150 whole entry, looked up, the tested form may be a part): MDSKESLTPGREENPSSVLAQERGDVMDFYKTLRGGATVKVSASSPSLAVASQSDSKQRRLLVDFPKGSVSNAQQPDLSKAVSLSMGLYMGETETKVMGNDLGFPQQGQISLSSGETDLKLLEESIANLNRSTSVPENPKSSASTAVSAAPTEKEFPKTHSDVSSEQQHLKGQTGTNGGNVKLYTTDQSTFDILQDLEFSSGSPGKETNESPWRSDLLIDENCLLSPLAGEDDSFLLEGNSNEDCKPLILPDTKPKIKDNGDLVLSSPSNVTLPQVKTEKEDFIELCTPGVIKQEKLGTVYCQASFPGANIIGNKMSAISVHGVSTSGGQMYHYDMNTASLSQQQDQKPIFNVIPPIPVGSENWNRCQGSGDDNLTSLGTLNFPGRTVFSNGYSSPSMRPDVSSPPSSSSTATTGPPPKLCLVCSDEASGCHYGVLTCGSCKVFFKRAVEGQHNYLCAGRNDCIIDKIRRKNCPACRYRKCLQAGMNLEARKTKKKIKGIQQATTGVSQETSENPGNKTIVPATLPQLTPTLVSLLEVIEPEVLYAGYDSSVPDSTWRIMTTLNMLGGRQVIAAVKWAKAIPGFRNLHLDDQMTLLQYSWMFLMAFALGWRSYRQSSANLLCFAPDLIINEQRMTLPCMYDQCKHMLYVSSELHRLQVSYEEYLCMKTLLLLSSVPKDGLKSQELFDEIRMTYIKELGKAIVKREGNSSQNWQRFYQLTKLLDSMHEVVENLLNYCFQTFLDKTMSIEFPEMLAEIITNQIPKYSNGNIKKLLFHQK

[3] = biological target: Glucocorticoid receptor (Homo sapiens) (UniProt P04150); experiment: GR-EFC Redistribution (AID 451; calls by dose curve; note: potency is the fitted concentration of half-maximal effect); conditions: CHO-K1 GR-EFC translocation, beta-gal luminescence, 2 h
Method in brief: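 Translocation of GR-ED fusion to nuclear EA restores b-gal, read by luminescence after 1 h room-temperature detection. Engineered CHO-K1 biosensor cells, 1,000/well, exposed 2 h at 37 C to titrations up to 46 uM final.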

[4] = biological target: Mitogen-activated protein kinase 10 (Mus musculus) (UniProt Q61831); experiment: JNK3 AlphaScreen Assay (AID 530; active = well fitted curve in either direction with a large enough effect, not every such curve was filed as active;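 note: kinase came from lysate of stimulated human HepG2 cells; signal reports phosphorylation of biotinylated GST-cJun 1-79 at Ser73 with 10 µM ATP; % is set by controls: 0 for no effect and ±100 for the full control effect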)
Method in brief: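 Room-temperature AlphaScreen kinase assay; pre-activated HepG2 lysate as JNK3 source, biotin-GST-cJun(1-79) substrate, 10 uM ATP, compound 15 min preincubation.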

[5] = biological target: 3',5'-cyclic-AMP phosphodiesterase 4B (Homo sapiens) (UniProt Q07343); experiment: qHTS Assay for Inhibitors of PDE-IV (AID 607; active = well fitted activation curve with a large enough effect in the main read-out, with a control signal flat, not every such curve was filed as active; note: % of control where 0% means no effect)
Chain of 3',5'-cyclic-AMP phosphodiesterase 4B (Homo sapiens) (Q07343 whole entry, looked up): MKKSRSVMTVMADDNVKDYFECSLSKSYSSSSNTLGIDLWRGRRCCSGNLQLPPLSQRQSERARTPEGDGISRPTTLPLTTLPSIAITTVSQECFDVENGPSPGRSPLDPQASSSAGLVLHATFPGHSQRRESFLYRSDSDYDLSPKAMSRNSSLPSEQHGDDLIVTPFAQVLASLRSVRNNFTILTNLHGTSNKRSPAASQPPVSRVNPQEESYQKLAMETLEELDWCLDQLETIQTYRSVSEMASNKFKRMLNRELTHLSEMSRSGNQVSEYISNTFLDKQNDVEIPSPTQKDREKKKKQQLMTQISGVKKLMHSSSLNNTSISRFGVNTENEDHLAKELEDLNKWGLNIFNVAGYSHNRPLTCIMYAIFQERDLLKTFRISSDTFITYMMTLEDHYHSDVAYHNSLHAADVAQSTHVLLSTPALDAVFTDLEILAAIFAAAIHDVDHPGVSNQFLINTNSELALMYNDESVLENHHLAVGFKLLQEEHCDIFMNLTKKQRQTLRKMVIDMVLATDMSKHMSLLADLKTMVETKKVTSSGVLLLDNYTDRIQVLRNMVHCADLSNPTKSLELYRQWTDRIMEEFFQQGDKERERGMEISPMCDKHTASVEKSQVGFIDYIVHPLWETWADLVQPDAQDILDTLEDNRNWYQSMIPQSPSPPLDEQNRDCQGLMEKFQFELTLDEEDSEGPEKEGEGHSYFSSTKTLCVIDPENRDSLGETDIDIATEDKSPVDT
Method in brief: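 The readout is membrane depolarisation from a cAMP-sensing CNG channel, detected with a potential dye at ex 535/em 590. Cells were HEK293-derived (endogenous PDE-IV) at 1000 cells/well, titrated up to 22.9 uM final.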

[6] = qHTS Assay for Lipid Storage Modulators (AID 1519; calls by dose curve); conditions: Drosophila S3 cells, BODIPY lipid droplet/cell ratio, laser cytometry, cells loaded with oleic acid
Method in brief: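 Cells seeded at 5,000 per well were treated with compounds over a concentration series and loaded with oleic acid (400 uM, as added). Lipid droplet fluorescence (488 nm excitation, 500-530 nm channel) was read by laser-scanning cytometry and normalized to 20 uM Triacsin C.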

[7] = biological target: Ubiquitin carboxyl-terminal hydrolase 1 (Homo sapiens) (UniProt O94782); experiment: Inhibitors of USP1/UAF1: Pilot qHTS (AID 504865);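 note: rhodamine fluorescence freed from ubiquitin-rhodamine substrate followed over time; top concentration of the series differs between compounds; % is set by controls: 0 for no effect and ±100 for the full control effect; nearly all actives have a fitted effect of over 35% in size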
Chain of Ubiquitin carboxyl-terminal hydrolase 1 (Homo sapiens) (O94782 whole entry, looked up): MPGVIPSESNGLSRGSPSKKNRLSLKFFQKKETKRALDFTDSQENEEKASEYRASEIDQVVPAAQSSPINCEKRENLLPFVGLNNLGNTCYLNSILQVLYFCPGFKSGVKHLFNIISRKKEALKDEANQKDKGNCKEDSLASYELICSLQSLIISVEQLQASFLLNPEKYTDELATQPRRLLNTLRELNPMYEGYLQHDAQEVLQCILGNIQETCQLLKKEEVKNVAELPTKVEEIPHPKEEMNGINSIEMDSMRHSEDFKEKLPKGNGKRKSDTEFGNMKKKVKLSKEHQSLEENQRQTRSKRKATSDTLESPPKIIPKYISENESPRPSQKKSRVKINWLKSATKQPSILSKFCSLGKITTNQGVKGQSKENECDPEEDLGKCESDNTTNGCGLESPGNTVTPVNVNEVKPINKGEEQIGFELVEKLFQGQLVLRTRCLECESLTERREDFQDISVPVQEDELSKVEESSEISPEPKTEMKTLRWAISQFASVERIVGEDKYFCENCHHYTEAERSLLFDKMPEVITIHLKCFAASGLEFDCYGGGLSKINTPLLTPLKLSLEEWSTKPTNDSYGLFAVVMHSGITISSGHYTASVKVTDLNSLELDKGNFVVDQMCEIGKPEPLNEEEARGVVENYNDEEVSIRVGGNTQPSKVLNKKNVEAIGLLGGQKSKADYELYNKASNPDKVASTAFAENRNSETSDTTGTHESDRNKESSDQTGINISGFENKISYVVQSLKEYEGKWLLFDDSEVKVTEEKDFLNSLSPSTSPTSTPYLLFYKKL
Method in brief: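 USP1/UAF1 complex (1nM) preincubated with compound 15 min at room temperature, then Ub-Rho substrate (150nM final) added. Fluorescence read kinetically at 480/540 nm, 6 reads every 60 seconds. Buffer: 50mM HEPES pH 7.8, 0.5mM EDTA, 0.1 mg/ml BSA, 1mM TCEP, 0.01% Tween-20.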

[8] = biological target: DNA dC->dU-editing enzyme APOBEC-3G (Homo sapiens) (UniProt Q9HC16); experiment: qHTS for inhibitors of Vif-A3G interactions: Validation (AID 588379); note: 0% is about no effect
Chain of DNA dC->dU-editing enzyme APOBEC-3G (Homo sapiens) (Q9HC16 whole entry, looked up): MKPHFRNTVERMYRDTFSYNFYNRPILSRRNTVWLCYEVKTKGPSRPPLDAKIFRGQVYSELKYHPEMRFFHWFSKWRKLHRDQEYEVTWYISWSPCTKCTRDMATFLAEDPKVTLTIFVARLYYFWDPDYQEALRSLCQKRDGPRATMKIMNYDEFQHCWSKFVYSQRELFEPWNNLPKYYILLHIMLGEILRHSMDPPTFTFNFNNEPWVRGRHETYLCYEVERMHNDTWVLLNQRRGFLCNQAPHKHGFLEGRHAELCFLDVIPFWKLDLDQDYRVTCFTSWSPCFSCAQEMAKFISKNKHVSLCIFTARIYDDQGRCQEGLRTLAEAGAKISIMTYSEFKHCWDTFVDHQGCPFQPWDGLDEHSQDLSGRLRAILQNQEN
Method in brief: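 HeLa cells stably expressing Vif and A3G-eYFP, 700 cells/well, incubated overnight at 37 deg C, then exposed to compound overnight at 37 deg C. Inhibition of Vif-mediated degradation read as increased yellow fluorescence (Ex 488/Em 500-530) by laser-scanning cytometry.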

[9] = tested on: Zika virus NS2B-NS3 protease; experiment: Primary screen GU AMC qHTS for Zika virus inhibitors (AID 1347154);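 note: 0% = no-inhibitor control and -100% = no-enzyme control; nearly all actives have a fitted effect of over 70% in size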
Method in brief: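 Fluorogenic AMC-substrate cleavage by noncovalent NS2B-NS3 protease complex (25 nM, pH 8.0 Tris buffer with Tween 20) followed for 15 minutes at room temperature (~20% conversion). Percent inhibition from ex340/em450 signal change, fitted by 4-parameter Hill equation.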

[10] = biological target: Cytochrome P450 3A4 (Homo sapiens) (UniProt P08684); experiment: qHTS Assay for Inhibitors and Substrates of Cytochrome P450 3A4 (AID 884); note: nearly all actives have a fitted effect of over 50% in size; note: potency is the fitted concentration of half-maximal effect
Chain of Cytochrome P450 3A4 (Homo sapiens) (P08684 whole entry, looked up): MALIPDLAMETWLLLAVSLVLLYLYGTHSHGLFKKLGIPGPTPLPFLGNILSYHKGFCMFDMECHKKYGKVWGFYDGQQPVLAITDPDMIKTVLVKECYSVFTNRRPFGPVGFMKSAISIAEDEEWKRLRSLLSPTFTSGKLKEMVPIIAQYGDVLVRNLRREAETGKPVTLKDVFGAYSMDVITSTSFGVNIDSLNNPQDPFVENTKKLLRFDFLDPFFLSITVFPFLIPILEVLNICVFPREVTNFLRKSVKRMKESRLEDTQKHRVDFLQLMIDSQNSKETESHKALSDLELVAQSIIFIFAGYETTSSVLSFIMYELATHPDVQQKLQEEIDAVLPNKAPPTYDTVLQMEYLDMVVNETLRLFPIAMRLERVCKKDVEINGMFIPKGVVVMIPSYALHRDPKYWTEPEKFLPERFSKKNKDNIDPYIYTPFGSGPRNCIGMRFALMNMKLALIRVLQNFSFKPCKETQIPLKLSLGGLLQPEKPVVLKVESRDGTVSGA
Method in brief: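 20 nM human CYP3A4 with 25 uM Luciferin-PPXE (at KM) in 200 mM KPO4, preincubated 10 min with compound; NADPH regeneration started a 60 min RT reaction. Luciferin detected by luminescence, normalized to 57 uM ketoconazole as full inhibition.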

[11] = biological target: Cytochrome P450 3A4 (Homo sapiens) (UniProt P08684); experiment: qHTS Assay for Activators of Cytochrome P450 3A4 (AID 885); note: nearly all actives have a fitted effect of over 65% in size
Method in brief: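 Steps: enzyme/substrate mix dispensed; compound added, 10 min RT; NADPH regeneration solution added, 60 min RT; luciferin detection buffer stops reaction; 20 min later luminescence measured.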

[12] = Primary qHTS for small molecule stabilizers of the endoplasmic reticulum resident proteome: Secreted ER Calcium Modulated Protein (SERCaMP) assay (AID 1508630); note: % is set by controls: 0 for no effect and ±100 for the full control effect
Method in brief: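 GLuc-SERCaMP-expressing SH-SY5Y cells, pretreated 16 h with compound, are challenged with thapsigargin to empty ER calcium stores; after 4 h, coelenterazine is added directly to the medium and luminescence is imaged.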

[13] = biological target: Cytochrome P450 2C9 (Homo sapiens) (UniProt P11712); experiment: qHTS Assay for Inhibitors and Substrates of Cytochrome P450 2C9 (AID 883); note: % is set by controls: 0 for no effect and ±100 for the full control effect; nearly all actives have a fitted effect of over 60% in size
Method in brief: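 Turnover of Luciferin-H (100uM, KM) by 10nM human CYP2C9 was measured over 60 min at 37C with NADPH regeneration; inhibitors and some substrates reduce luminescence. Data normalized to sulphaphenazole 57uM.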

[14] = biological target: Cytochrome P450 2C19 (Homo sapiens) (UniProt P33261); experiment: qHTS Assay for Inhibitors and Substrates of Cytochrome P450 2C19 (AID 899); note: nearly all actives have a fitted effect of over 60% in size; note: potency is the fitted concentration of half-maximal effect
Chain of Cytochrome P450 2C19 (Homo sapiens) (P33261 whole entry, looked up): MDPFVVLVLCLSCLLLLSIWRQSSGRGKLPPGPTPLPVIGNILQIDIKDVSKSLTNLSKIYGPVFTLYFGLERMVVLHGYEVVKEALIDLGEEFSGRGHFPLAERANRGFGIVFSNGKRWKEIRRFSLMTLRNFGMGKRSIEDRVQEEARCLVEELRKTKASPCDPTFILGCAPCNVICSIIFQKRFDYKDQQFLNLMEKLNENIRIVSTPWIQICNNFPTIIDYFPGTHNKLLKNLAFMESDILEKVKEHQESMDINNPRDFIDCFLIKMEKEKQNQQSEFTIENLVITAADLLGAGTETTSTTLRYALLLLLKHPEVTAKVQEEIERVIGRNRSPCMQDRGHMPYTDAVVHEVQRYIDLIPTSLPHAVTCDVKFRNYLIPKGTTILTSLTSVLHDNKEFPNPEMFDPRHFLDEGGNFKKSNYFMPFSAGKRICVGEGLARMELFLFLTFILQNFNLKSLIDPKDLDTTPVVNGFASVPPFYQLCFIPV
Method in brief: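 Reactions contain 5nM enzyme, 10uM Luciferin-H EGE (KM) and 50mM KPO4; compound preincubates 10 min at 37C, NADPH regeneration starts turnover for 60 min. Luminescence after detection reagent gives activity.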

[15] = AP1 Signaling Pathway (AID 357; active = well fitted curve in either direction with a large enough effect, not every such curve was filed as active;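 note: ME-180 reporter cells stimulated with EGF at its EC50 level; % is set by controls: 0 for no effect and ±100 for the full control effect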); conditions: ME-180 AP-1-bla reporter, EGF-induced, beta-lactamase ratio, 5 h
Method in brief: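 Read-out was the 460nm/530nm emission ratio (excitation 405nm) after CCF4 loading for 2.5 hours at room temperature. Cells carried an AP-1-driven beta-lactamase reporter, were stimulated with EC50 EGF plus compound for 5 hours, and AC50 values came from titrations.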

[16] = Stat Signaling Pathway (AID 446; active = well fitted curve in either direction with a large enough effect, not every such curve was filed as active;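 note: ME-180 cervical cancer cells given 40 pM IL-6 alongside compound; SIE-controlled beta-lactamase reporter measured as 460/530 nm FRET emission ratio; % is set by controls: 0 for no effect and ±100 for the full control effect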); conditions: ME-180 SIE beta-lactamase reporter, IL-6 stimulated, 5 h
Method in brief: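 Screening format detects activators and inhibitors alike: ME-180 SIE-bla cells stimulated at 40 pM IL-6 for 5 hrs with compound, then dual-emission beta-lactamase read at 405 nm excitation.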

[17] = biological target: Guanine nucleotide-binding protein G(i) subunit alpha-1 (Homo sapiens) (UniProt P63096); experiment: qHTS Assay for Inhibitors of RGS12 GoLoco Motif Activity (Green Fluorophore) (AID 879);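 note: 0% = labeled peptide with Gαi1 and full inhibition = labeled peptide alone without protein; negative values mean loss of peptide binding seen as reduced polarization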
Method in brief: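 Fluorescence polarization assay: 50 nM Gαi1 with 10 nM FITC-labeled RGS12 GoLoco peptide in 10 mM Tris pH 7.5, 150 mM NaCl, 0.1 mM GDP, 0.05% NP40, 10 min at room temperature with compound.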

[18] = biological target: Pyruvate kinase PKM (Homo sapiens) (UniProt P14618); experiment: qHTS Assay for Activators of Human Muscle Pyruvate Kinase (AID 954; active = well fitted curve in the direction sought with a large enough effect, not every such curve was filed as active;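 note: 0% = uninhibited enzyme and -100% = no enzyme or full thiadiazolimine inhibition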)
Chain of Pyruvate kinase PKM (Homo sapiens) (P14618 whole entry, looked up): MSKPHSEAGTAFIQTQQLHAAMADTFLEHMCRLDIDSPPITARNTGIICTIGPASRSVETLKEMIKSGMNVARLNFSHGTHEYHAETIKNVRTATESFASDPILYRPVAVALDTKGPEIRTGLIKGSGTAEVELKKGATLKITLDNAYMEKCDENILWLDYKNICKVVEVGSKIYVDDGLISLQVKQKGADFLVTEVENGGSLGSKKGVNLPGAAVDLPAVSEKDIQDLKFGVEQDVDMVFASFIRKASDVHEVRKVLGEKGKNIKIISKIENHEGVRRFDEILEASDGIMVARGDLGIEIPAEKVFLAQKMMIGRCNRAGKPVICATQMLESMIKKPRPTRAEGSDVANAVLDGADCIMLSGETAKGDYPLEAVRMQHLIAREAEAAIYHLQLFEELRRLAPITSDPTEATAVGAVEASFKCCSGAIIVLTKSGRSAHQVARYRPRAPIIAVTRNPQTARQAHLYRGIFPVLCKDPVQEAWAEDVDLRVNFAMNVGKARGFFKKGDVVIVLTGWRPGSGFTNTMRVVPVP
Method in brief: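 Reaction: 0.1 nM purified PKM2 with 0.5 mM phosphoenolpyruvate and 0.1 mM ADP, room temperature, 1 h. Readout: luciferase-based ATP luminescence after stop reagent. Activators judged against a 0.3 nM enzyme column.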

[19] = biological target: alpha-glucosidase (Oryza sativa, rice) (UniProt Q653V4); experiment: Counterscreen for Glucocerebrosidase Inhibitors: qHTS Assay for Rice alpha-Glucosidase at pH 5.0 (AID 997);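 note: 0% = full activity with enzyme and -100% = basal without enzyme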
Method in brief: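 Rice alpha-glucosidase (4 nM final) with 400 uM 4-methylumbelliferyl-alpha-D-glucopyranoside in citrate buffer pH 5.0, 20 min at room temperature, stopped at pH 10; fluorescence 365/440 nm, compounds 0.7 nM–77 uM, AC50 from Hill fits.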

[20] = measured here: cell count channel max response
[21] = measured here: lipid channel max response

C[C@H](N)C(=O)O
-6.7%: max response [6, 20]
-5.58%: max response [6, 21]
inactive: Potency [1] | Potency [2] > 46 µM | Potency [3] > 46 µM | Potency [4] | Potency [5] | activity change, negative = inhibition ([6]; at 57.5 µM (top of the series)) 1.23% | Potency [7] | Potency [8] | Potency [9]

N[C@H]1CCN(O)C1=O
-8.46%: max response [6, 20]
inactive: Potency [2] > 46 µM | Potency [3] > 46 µM | Potency [4] | activity change, negative = inhibition ([6]; at 57.5 µM (top of the series)) -6.49% | Potency [7] | Potency [8] | Potency [9]
-12.7%: max response [6, 21]

CC(=O)N(OCc1ccccc1)[C@@H]1c2cc(C#N)ccc2OC(C)(C)[C@H]1O
inactive: Potency [11] | Potency [9] | Potency [12]
active: Potency [10] 15.8 µM

CCCN(CCC)C[C@@H]1CCCCN1CCNC(=O)N1c2ccccc2C(=O)Nc2cccnc21
active: Potency [1] 25.1 µM | Potency [14] 7.94 µM
-8.98%: max response [6, 20]
-7.53%: max response [6, 21]
inactive: Potency [2] > 46 µM | Potency [3] > 46 µM | Potency [4] | Potency [13] | Potency [11] | activity change, negative = inhibition ([6]; at 57.5 µM (top of the series)) -0.0589% | Potency [7] | Potency [8] | Potency [9]

Fc1ccc(C(c2ccc(F)cc2)N2CCN(C/C=C\c3ccccc3)CC2)cc1
inactive: activity change, negative = inhibition ([15]; at 17.2 µM (top of the series)) -7.16% | activity change, negative = inhibition ([15]; at 38 µM (top of the series)) 2.24% | activity, negative = inhibition ([16]; at 17.2 µM (top of the series)) 10.1% | activity, negative = inhibition ([16]; at 38 µM (top of the series)) -6.11% | Potency [2] > 46 µM and > 20.6 µM | Potency [3] > 46 µM and > 20.6 µM | Potency [4] | Potency [5] | outcome [17] | Potency [10] | Potency [14] | outcome [18] | outcome [19] | activity change, negative = inhibition ([6]; at 25.7 µM (top of the series)) -8.39% | Potency [9]
-22.1%: max response [6, 21]
-13.5%: max response [6, 20]
active: Potency [1] 15.8 µM

CCOC(=O)[C@H](N)/C=C(\C)CP(=O)(O)O
1.46%: max response [6, 20]
inactive: Potency [1] | Potency [3] > 46 µM | Potency [4] | activity change, negative = inhibition ([6]; at 57.5 µM (top of the series)) -3.23% | Potency [7] | Potency [8] | Potency [9]
-0.232%: max response [6, 21]

CCNCCCNCCCCNCCCNCC
inactive: Potency [2] > 46 µM | Potency [3] > 46 µM | Potency [4] | Potency [5] | activity change, negative = inhibition ([6]; at 57.5 µM (top of the series)) 2.21% | Potency [7] | Potency [8] | Potency [9]
15.1%: max response [6, 20]
18.1%: max response [6, 21]
